Our source for the binding signal values is paper PMC6212790, “How bacterial xenogeneic silencer rok distinguishes foreign from self DNA in its resident genome”.

The full ranking holds about 33,000 sequences; the median of “e-score” is about -0.038, and the highest 2% start at about 0.33. This excerpt belongs to a sample that is enriched for the highest values.

The target in the assay is T1, GST-Rok-C97-191 (Bacillus subtilis subsp. subtilis str. …, UniProt O34857 97-191).
T1 sequence: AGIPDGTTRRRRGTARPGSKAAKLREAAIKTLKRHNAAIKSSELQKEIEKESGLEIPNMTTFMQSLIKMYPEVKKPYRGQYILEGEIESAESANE
Briefly: protein binding microarray; Rok is a gene silencer of Bacillus subtilis; high values mean tight binding. Conditions: protein: recombinant; tags: GST (pTH5325, pDEST15-Magic modified); dsDNA, one strand shown. In short, it runs like this:
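Every oligonucleotide joins a 25-mer constant primer to a 35-mer variable part drawn from a de Bruijn sequence of order 10, so each non-palindromic 8-mer appears at least 32 times and each palindromic 8-mer 16 times. The preference for every 8-mer is reported as a unitless, rank-based enrichment score (E-score). This score spans 0.5 for the most favored 8-mer to −0.5 for the most disfavored.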
Turning to CGAAAGAC, the binding signal was -0.0876 E-score.
For the sequence CCGCAAGA, the binding signal was -0.109 E-score.
Next, GCCCATTA: -0.125 E-score.
With AATATCTC, the binding signal is 0.28 E-score.
As to CCTTCTGC, the binding signal is -0.174 E-score.
In the case of ACCAGTAG, the binding signal worked out at 0.259 E-score.
Next, TACGGCCA: -0.0766 E-score; AGTAAATG: 0.205 E-score; CCTAGTAG: 0.25 E-score.
On to CTAGCTAC, for which the binding signal worked out at 0.163 E-score.
Turning to GTAATGAA, the binding signal is -0.0192 E-score.
Regarding CACATGTC, the binding signal stood at -0.0475 E-score.
Consider ATTTCTAA, for which the binding signal amounted to 0.357 E-score.
For the sequence ACTTATAA, the binding signal stood at 0.338 E-score.
Regarding AAATAGCA, the binding signal is 0.0458 E-score.
With ATAATCTA, the binding signal worked out at 0.289 E-score.
Next, AAAAGCAA: 0.148 E-score.
For the sequence GCTAATAA, the binding signal was 0.212 E-score.
For the sequence AAGTAAAG, the binding signal stood at 0.104 E-score.
AATTTACA: the binding signal is 0.331 E-score.
For the sequence AAGTTGGA, the binding signal was found to be -0.145 E-score.
Turning to AGAAGACA, the binding signal was found to be 0.059 E-score.
Next, CAAATATA: 0.346 E-score; AACAAGTT: 0.0415 E-score; AGTAGTGA: 0.121 E-score.
For CTTAAAGA, the binding signal is -0.126 E-score.
In the case of CTGTAGAA, the binding signal is 0.258 E-score.
For AGGAAGGA, the binding signal was -0.123 E-score.
Next, AAATTACC: 0.365 E-score; AAGAACTT: -0.176 E-score.
For the sequence ACCTACTG, the binding signal was 0.238 E-score.
GCTAGAAA: the binding signal stood at 0.314 E-score.
Next, AATACAAA: 0.313 E-score; AAATATAT: 0.417 E-score.
For the sequence CTACCATC, the binding signal is 0.421 E-score.
Regarding CCTAATGC, the binding signal was -0.154 E-score.
Next, AAATATTC: 0.219 E-score.
Next, TAACAGTA: 0.342 E-score; AACATCCT: 0.0847 E-score; CGAGCCTA: -0.0633 E-score.
As to ACTATCTA, the binding signal stood at 0.364 E-score.
On to ATTCGCCC, for which the binding signal is -0.192 E-score.
ACCCGTTG: the binding signal was found to be -0.159 E-score.
As to AGTTACAA, the binding signal was 0.163 E-score.
In the case of CTATACAA, the binding signal amounted to 0.3 E-score.
On to ATGTAAAT, for which the binding signal came out at 0.373 E-score.
Consider GATAGTAA, for which the binding signal is 0.367 E-score.
Consider CACTACGA, for which the binding signal was 0.123 E-score.
In the case of GTGCGAAC, the binding signal stood at -0.184 E-score.
Take AGCTTTGA: the binding signal is 0.0387 E-score.
Next, CAATCTGC: 0.0189 E-score.
Next, TCACTAAA: 0.164 E-score.
In the case of GCAAACCA, the binding signal came to -0.0828 E-score.
For the sequence ACCACTCG, the binding signal came to -0.181 E-score.
Take AATATATC: the binding signal stood at 0.424 E-score.
Take GATATAGC: the binding signal is 0.0553 E-score.
Take AGCTACTA: the binding signal was 0.378 E-score.
Next, GATAGTAC: 0.184 E-score; AGGTAATG: 0.113 E-score; AAGGAAGC: -0.125 E-score.
As for AACATCAT, the binding signal stood at 0.00751 E-score.
For CCAATTAC, the binding signal was determined as 0.0758 E-score.
For CAAATCTA, the binding signal amounted to 0.354 E-score.
TTAAAAAA: the binding signal came to -0.0566 E-score.
Next, ATAAGAAG: 0.0784 E-score.
On to CGTTCCTA, for which the binding signal was determined as 0.0168 E-score.
GATAGCGC: the binding signal came out at 0.191 E-score.
CAGCAATA: the binding signal worked out at 0.203 E-score.
As to CAGTACTA, the binding signal came to 0.264 E-score.
On to CCAATATA, for which the binding signal was 0.323 E-score.
Take AGCTCGTA: the binding signal is 0.00298 E-score.
Next, CGAAACCA: -0.131 E-score; ATACTTAA: 0.00261 E-score; AGACAATA: 0.0922 E-score.
Consider TCAGCCCA, for which the binding signal worked out at -0.191 E-score.
In the case of GATCTATA, the binding signal was 0.305 E-score.
Turning to TAGACCCA, the binding signal is 0.00211 E-score.
In the case of AGTAGTAT, the binding signal was 0.368 E-score.
Take CATTATGA: the binding signal was determined as 0.0691 E-score.
On to CTAAGCGA, for which the binding signal was -0.171 E-score.
With GCAGGGGA, the binding signal came out at -0.184 E-score.
For TAAAAAAA, the binding signal is 0.328 E-score.
With TATTTACA, the binding signal is 0.235 E-score.
Next, GAATGTAC: 0.304 E-score.
Turning to ATTAAAAT, the binding signal was 0.218 E-score.
For ACGTCCTG, the binding signal stood at -0.0421 E-score.
Next, ACGACTTC: 0.0725 E-score; ACAGATTA: 0.0434 E-score; AGTTAAAC: 0.0755 E-score.
Turning to ATAGATAG, the binding signal was determined as 0.267 E-score.
Next, CGAATATA: 0.245 E-score.
Turning to GAATAATC, the binding signal stood at -0.0939 E-score.
On to GTAACTGA, for which the binding signal came to 0.203 E-score.
For the sequence AGCGGTAT, the binding signal is 0.237 E-score.
For TATGCCCA, the binding signal stood at -0.134 E-score.
GAGCTGCC: the binding signal was 0.0253 E-score.
Next, ATACAAAT: 0.337 E-score; CGGATACC: 0.0204 E-score; CGAAACTC: 0.0357 E-score.
As for AAGTAGTA, the binding signal is 0.358 E-score.
Consider CTGTCCAA, for which the binding signal was determined as -0.154 E-score.
As for AGTAGAAC, the binding signal worked out at 0.234 E-score.
Take CCGCAAAA: the binding signal was -0.142 E-score.
In the case of TGGTAGAA, the binding signal was 0.468 E-score.
Next, GAAATTAA: 0.278 E-score; AGATATAC: 0.221 E-score; ATTACCAA: 0.333 E-score.
Take ATGACCCA: the binding signal came to -0.129 E-score.
CATACATG: the binding signal came out at 0.171 E-score.
Next, CTACTGAA: 0.098 E-score.
Next, AAATTTGG: 0.0224 E-score.
AACAGTAA: the binding signal is 0.285 E-score.
For ATGTGCAC, the binding signal turned out to be -0.0271 E-score.
Next, AATATTGA: 0.22 E-score.
For the sequence TAATAAAA, the binding signal was 0.344 E-score.
In the case of GAGAACCC, the binding signal is -0.104 E-score.
On to ACTACCAG, for which the binding signal was 0.213 E-score.
For the sequence CATAACGC, the binding signal was 0.0154 E-score.
Next, ATTTAGTA: 0.4 E-score; GAAATACC: 0.289 E-score.
CTCGGAGC: the binding signal was 0.0375 E-score.
As for ATCTACTC, the binding signal came out at 0.206 E-score.
Regarding CATTTATC, the binding signal came out at 0.218 E-score.
Next, ACCTACCG: 0.148 E-score; TATATAAA: 0.394 E-score.
In the case of AATTTCTC, the binding signal was 0.198 E-score.
As for AAAAATGT, the binding signal turned out to be 0.129 E-score.
For ACTAGCAT, the binding signal is 0.142 E-score.
In the case of ACACTGGT, the binding signal is 0.0216 E-score.
Next, AGAAGTAT: 0.292 E-score; AATTACCA: 0.33 E-score; ATACTGTA: 0.334 E-score.
As for AGTGCCGC, the binding signal was -0.0284 E-score.
Regarding AAATAGAA, the binding signal was 0.36 E-score.
Turning to GAATCGCC, the binding signal was 0.00133 E-score.
For GATAGAGC, the binding signal was -0.0336 E-score.
For GGCAAAGA, the binding signal is -0.188 E-score.
Next, GAGAATGA: 0.00699 E-score.
Next, AGAAATAT: 0.346 E-score; AAGCTACT: 0.195 E-score.
As for ATAGCTAT, the binding signal was determined as 0.402 E-score.
In the case of CGGAATTC, the binding signal is 0.0787 E-score.
Turning to TTACATAA, the binding signal was found to be 0.288 E-score.
For the sequence CTATACCA, the binding signal was found to be 0.201 E-score.
Consider AGCGGACG, for which the binding signal is 0.000189 E-score.
Turning to AGCTACCG, the binding signal was 0.228 E-score.
As to AGCGCCGG, the binding signal is -0.146 E-score.
Consider CGGTAGTA, for which the binding signal was 0.391 E-score.
As to ATTTACTA, the binding signal was found to be 0.439 E-score.
As for TTAGTAAA, the binding signal is 0.21 E-score.
Next, TCCGGAGA: -0.0285 E-score; GTTGTATA: 0.351 E-score; TACACATA: 0.203 E-score.
Next, ATTTTATG: 0.229 E-score; TCAGCCGA: -0.0187 E-score.
Next, TGACTAAA: 0.0396 E-score.
As to GTAATATA, the binding signal turned out to be 0.335 E-score.
In the case of AATAGTTA, the binding signal was 0.32 E-score.
On to CCATTAAA, for which the binding signal is -0.149 E-score.
CTATCTTC: the binding signal worked out at 0.105 E-score.
As to CCTACTAG, the binding signal is 0.18 E-score.
Take AGAATTAC: the binding signal stood at 0.217 E-score.
In the case of GGCTATAC, the binding signal came to -0.00424 E-score.
As to ACAGTAGT, the binding signal turned out to be 0.258 E-score.
For CTACCTTA, the binding signal worked out at 0.264 E-score.
Regarding ACCTGTGC, the binding signal was determined as -0.159 E-score.
Next, AACATCCG: 0.0335 E-score; AAATACTA: 0.434 E-score.
GAGTAATA: the binding signal stood at 0.182 E-score.
Next, ACAGATAC: 0.252 E-score; GCTAACTA: 0.324 E-score; AGCATAAT: 0.369 E-score.
With TAGCAGAA, the binding signal is 0.073 E-score.
Next, ATACCTAG: 0.253 E-score.
For GGTCTGCA, the binding signal is -0.0588 E-score.
As to CTAGTATA, the binding signal is 0.37 E-score.
Regarding GACTACTA, the binding signal was found to be 0.373 E-score.
On to AGCTACTG, for which the binding signal is 0.233 E-score.
Consider TAATATTA, for which the binding signal was determined as 0.287 E-score.
On to CAGGGATC, for which the binding signal was -0.151 E-score.
On to AAAGATTA, for which the binding signal was found to be 0.212 E-score.
As for TATAATAA, the binding signal came out at 0.374 E-score.
For CTAATTAA, the binding signal came to 0.275 E-score.
Take AAGCATGG: the binding signal turned out to be -0.183 E-score.
Turning to GCAGATTA, the binding signal was 0.028 E-score.
Regarding CAATATAA, the binding signal is 0.295 E-score.
With AATTGCGG, the binding signal was 0.0377 E-score.
Regarding TACTAATA, the binding signal is 0.298 E-score.
Next, GGTAGTCA: 0.192 E-score; CCTATTAG: 0.16 E-score; AAACCACC: -0.1 E-score.
Consider ATTATAGC, for which the binding signal is 0.189 E-score.
For the sequence AACCCCTG, the binding signal was -0.151 E-score.
Take CTAATTAC: the binding signal worked out at 0.382 E-score.
Next, CGCTTTGA: -0.0415 E-score; TGTAAACA: 0.079 E-score; ATATTTAA: 0.338 E-score.
Turning to ATACTTTA, the binding signal is 0.196 E-score.
Next, AGGCCGGA: -0.102 E-score.
As to AGTTTCTG, the binding signal is 0.0882 E-score.
In the case of AGAGATAC, the binding signal is 0.166 E-score.
In the case of AGCGCCCC, the binding signal was -0.198 E-score.
Turning to CAAATATG, the binding signal was 0.161 E-score.
Next, TACTACGA: 0.291 E-score; TTCAACAA: 0.0826 E-score.
In the case of ATAGTAAG, the binding signal was 0.278 E-score.
With AATATAAT, the binding signal is 0.23 E-score.
Regarding CTATCTTA, the binding signal is 0.227 E-score.
Turning to CTTTTGTA, the binding signal came out at 0.241 E-score.
Take CGGTCGCA: the binding signal is -0.0742 E-score.
